Laboratory results: PubChem BioAssay (NCATS)
Inconclusive results are not listed. A number with no mark means an inactive call. Active and inactive are the calls of the source. The call rests on the fitted dose curve; in most records, active means well fitted curve in the direction sought with a large enough effect; inconclusive means small, poorly fitted or top-dose-only effect, or another doubt; inactive means no such curve, though single readings can be large; an effect the other way counts as inactive or inconclusive.

experiment: qHTS of pediatric cancer cell lines to identify multiple opportunities for drug repurposing: Primary screen for TC32 cells (AID 1347089); settings: TC32 Ewing sarcoma viability, CellTiter-Glo luminescence, 48 h; series mostly up to 45.8 µM; activity change, negative = cytotoxic: at the top concentration; further: nearly all actives have a fitted effect of over 60% in size; on activity change, negative = cytotoxic: on the % scale 0 is the no-effect control and ±100 the full control effect
Summary of the method: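 Luminescent CellTiter-Glo read-out of metabolically active TC32 cells after 48 h compound exposure. Primary: MIPE 11-point, 0.78 nM–46 µM; NPC 8-point, 0.59 nM–46 µM. Confirmatory: 11-point dilutions.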
Potency means the concentration at half of the fitted maximal effect.

SMILES	Potency	activity change, negative = cytotoxic
COc1cccc2c1C(=O)c1c(O)c3c(c(O)c1C2=O)C[C@@](O)(C(=O)CO)C[C@@H]3O[C@H]1C[C@H](N)[C@@H](O)[C@H](C)O1	0.658 µM (active)	–
Cn1cc(C[C@@H](N)C(=O)O)c2ccccc21	–	1.91% [at 16 µM]
FC(F)(F)c1ccc(Nc2nc3ccc(Oc4ccnc(-c5ncc(C(F)(F)F)[nH]5)c4)cc3[nH]2)cc1	–	-12.8%

experiment: qHTS of pediatric cancer cell lines to identify multiple opportunities for drug repurposing: Primary screen for DAOY cells (AID 1347090); settings: DAOY medulloblastoma viability, CellTiter-Glo luminescence, 48 h; series mostly up to 46 µM; activity change, negative = cytotoxic: at the top concentration; further: nearly all actives have a fitted effect of over 55% in size;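 on activity change, negative = cytotoxic: plate controls were DMSO for no effect and bortezomib for full effect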
Summary of the method: (§1)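 Eight- or eleven-point concentration series, 48 h treatment at 37 degrees C in growth media; readout CellTiter-Glo luminescence. Potency and efficacy were taken from the concentration-response curves.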

SMILES	activity change, negative = cytotoxic	Potency
C=CC[C@@H]1C=C(C)C[C@H](C)C[C@H](OC)[C@H]2O[C@@](O)(C(=O)C(=O)N3CCCC[C@H]3C(=O)O[C@H](C(C)=C[C@@H]3CC[C@H](O)[C@H](OC)C3)[C@@H](C)[C@@H](O)CC1=O)[C@@H](C)C[C@@H]2OC	-3.02%	–
O=C(Nc1cc2cc[nH]c2cn1)c1ccccc1	–	14.8 µM (active)
c1cncc(CN2CCC(n3ncc4c(N5CCOCC5)nc(-c5ccc6[nH]ccc6c5)nc43)CC2)c1	–	18.7 µM (active)
C=CCNC1=C2C[C@@H](C)C[C@H](OC)[C@@H](O)[C@@H](C)C=C(C)[C@H](OC(N)=O)[C@@H](OC)C=CC=C(C)C(=O)NC(=CC1=O)C2=O	–	2.96 µM (active)
CCCCCCCCCCCC(CC1OC(=O)C1CCCCCC)OC(=O)C(CC(C)C)NC=O (configuration not stated)	-10.7%	–
CC(C)[C@H](CO)Nc1nc(Nc2cccc(Cl)c2)c2ncn(C(C)C)c2n1	–	18.7 µM (active)
N#Cc1cc(NC(=O)Nc2nnc(-c3ccncc3)s2)ccc1-c1cn[nH]c1	1.15%	–
CNC(=O)c1ccc(Nc2cc(Nc3ccccc3S(=O)(=O)C(C)C)c3cc[nH]c3n2)nc1	–	14.8 µM (active)
CC(C)(O)Cn1c(NC(=O)c2ccc(-c3cn[nH]c3)s2)nc2cc(CN3CCOCC3)ccc21	–	2.35 µM (active)
CC(C)c1cnn2c(NCc3ccccc3)cc(NCCCCCCN)nc12	–	4.69 µM (active)
CC(O)(C#Cc1ccc2c(c1)N(c1nc(N)ncc1Cl)CC2)c1nccs1 (configuration not stated)	–	7.43 µM (active)
O=C(Nc1nnc(-c2ccco2)o1)c1cc(-c2ccccc2)nc2ccccc12	–	14.8 µM (active)
Oc1cc(-c2nc(-c3ccccc3)[nH]c2-c2ccncc2)ccc1Cl	–	5.9 µM (active)
CN1CCc2c(c3ccccc3n2Cc2ccc(C(=O)NO)cc2)C1	–	3.72 µM (active)
CC1=C(C(=O)Nc2cc3cn[nH]c3cc2F)C(c2ccc(Cl)cc2F)N=C(c2ccnc(Cl)c2)N1 (configuration not stated)	-7.57%	–
COc1ccc(Nc2nccc(NCCO)n2)cc1	-1.73%	–
COc1cccc2c1C(=O)c1c(O)c3c(c(O)c1C2=O)C[C@@](O)(C(C)=O)C[C@H]3O[C@H]1C[C@H](N)[C@H](O)[C@H](C)O1	–	0.187 µM (active)
COc1cc(O)c2c(c1)C1OC1C[C@H](O)[C@H](O)C(=O)C=CC[C@H](C)OC2=O (some centres not stated)	–	7.43 µM (active)
CC(=O)NC(CS)C(=O)O (configuration not stated)	-1.07%	–
C[N+](C)([O-])CCNc1ccc(NCC[N+](C)(C)[O-])c2c1C(=O)c1c(O)ccc(O)c1C2=O	-24.7%	–
Oc1ccc(-c2ccc(-c3cc(Nc4cccc(CNC5CC5)c4)n[nH]3)cc2)c(O)c1	–	14.8 µM (active)
C[C@H](CCC(=O)O)[C@H]1CC[C@H]2[C@@H]3[C@H](O)C[C@@H]4C[C@H](O)CC[C@]4(C)[C@@H]3CC[C@]12C	-4.87%	–
COc1cccc2c1C(=O)c1c(O)c3c(c(O)c1C2=O)C[C@@](O)(C(=O)CO)C[C@@H]3O[C@H]1C[C@H](N)[C@@H](O)[C@H](C)O1	–	1.87 µM (active)
Cn1cc(C[C@@H](N)C(=O)O)c2ccccc21	1.3% [at 16.1 µM]	–
FC(F)(F)c1ccc(Nc2nc3ccc(Oc4ccnc(-c5ncc(C(F)(F)F)[nH]5)c4)cc3[nH]2)cc1	–	18.7 µM (active)

experiment: qHTS of pediatric cancer cell lines to identify multiple opportunities for drug repurposing: Primary screen for SJ-GBM2 cells (AID 1347091); settings: SJ-GBM2 viability, CellTiter-Glo luminescence, 48 h; series mostly up to 46 µM; activity change, negative = cytotoxic: at the top concentration;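 on activity change, negative = cytotoxic: plate controls were DMSO neutral control for no effect and bortezomib for full effect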
Summary of the method: as §1

SMILES	Potency	activity change, negative = cytotoxic
O=C(Nc1cc2cc[nH]c2cn1)c1ccccc1	14.8 µM (active)	–
O=C(O)C=Cc1ccc(Cn2ccnc2)cc1	–	19.7%
c1cncc(CN2CCC(n3ncc4c(N5CCOCC5)nc(-c5ccc6[nH]ccc6c5)nc43)CC2)c1	3.32 µM (active)	–
C[C@H](NCc1ccc(OCc2cccc(F)c2)cc1)C(N)=O	10.5 µM (active)	–
C=CCNC1=C2C[C@@H](C)C[C@H](OC)[C@@H](O)[C@@H](C)C=C(C)[C@H](OC(N)=O)[C@@H](OC)C=CC=C(C)C(=O)NC(=CC1=O)C2=O	0.59 µM (active)	–
CCCCCCCCCCCC(CC1OC(=O)C1CCCCCC)OC(=O)C(CC(C)C)NC=O (configuration not stated)	9.35 µM (active)	–
CC(C)[C@H](CO)Nc1nc(Nc2cccc(Cl)c2)c2ncn(C(C)C)c2n1	16.6 µM (active)	–
N#Cc1cc(NC(=O)Nc2nnc(-c3ccncc3)s2)ccc1-c1cn[nH]c1	–	0.845%
CNC(=O)c1ccc(Nc2cc(Nc3ccccc3S(=O)(=O)C(C)C)c3cc[nH]c3n2)nc1	1.05 µM (active)	–
COc1cc(CCc2cc(NC(=O)c3ccc(N4C[C@@H](C)N[C@@H](C)C4)cc3)n[nH]2)cc(OC)c1	13.2 µM (active)	–
COc1cc2c(cc1O)CCC1C2CC[C@@]2(C)C1CC[C@@H]2O (some centres not stated)	0.833 µM (active)	–
CC(=CC(=O)Nc1ccccc1C(=O)O)c1ccc2ccccc2c1	–	-3.29%
CC(C)(O)Cn1c(NC(=O)c2ccc(-c3cn[nH]c3)s2)nc2cc(CN3CCOCC3)ccc21	0.743 µM (active)	–
CC(C)c1cnn2c(NCc3ccccc3)cc(NCCCCCCN)nc12	16.6 µM (active)	–
NC(=O)Nc1cc(-c2ccc(CN3CCOCC3)cc2)sc1C(N)=O	0.059 µM (active)	–
CC(O)(C#Cc1ccc2c(c1)N(c1nc(N)ncc1Cl)CC2)c1nccs1 (configuration not stated)	13.2 µM (active)	–
O=C(Nc1nnc(-c2ccco2)o1)c1cc(-c2ccccc2)nc2ccccc12	7.43 µM (active)	–
Oc1cc(-c2nc(-c3ccccc3)[nH]c2-c2ccncc2)ccc1Cl	4.69 µM (active)	–
COc1cc(C(C)C)c(Oc2cnc(NC(CO)CO)nc2N)cc1I	–	-2.64%
Cc1cnc(NC(=O)Nc2cc(Br)c(C)cc2OC[C@@H]2CNCCO2)cn1	1.18 µM (active)	–
CC(=O)ON=C1C(c2c(O)[nH]c3cc(Br)ccc23)=Nc2ccccc21	2.96 µM (active)	–
COc1cc(C(=O)NC2CCN(C)CC2)ccc1Nc1ncc2c(n1)N(C1CCCC1)CCC(=O)N2C(C)C	2.35 µM (active)	–
COc1ccc(Nc2nccc(NCCO)n2)cc1	–	5.23%
CCN(CC)CCCCNc1ncc2c(n1)N(C)C(=O)N(c1c(Cl)c(OC)cc(OC)c1Cl)C2	14.8 µM (active)	–
CC(=O)NC(CS)C(=O)O (configuration not stated)	–	5.58%
Cn1cc(C2=C(c3c4n(c5ccccc35)CCC(CN)C4)C(=O)NC2=O)c2ccccc21 (configuration not stated)	14.8 µM (active)	–
C[N+](C)([O-])CCNc1ccc(NCC[N+](C)(C)[O-])c2c1C(=O)c1c(O)ccc(O)c1C2=O	–	-9.29%
Cn1cc(C[C@@H](N)C(=O)O)c2ccccc21	–	5.69% [at 16.1 µM]
FC(F)(F)c1ccc(Nc2nc3ccc(Oc4ccnc(-c5ncc(C(F)(F)F)[nH]5)c4)cc3[nH]2)cc1	16.6 µM (active)	–
